# From PubChem BioAssay (Tox21)
# Results filed as inconclusive are left out. Entries that show only a call come without a potency. Values without a mark were called inactive. The source made the active and inactive calls. Unless noted, calls come from the whole dose curve; as a rule, active = well fitted curve in the direction sought with a large enough effect in the repeat runs; inconclusive = weak or mixed curves; inactive = no such curve, though single readings can be large; an effect the other way counts as inactive or inconclusive.
# What was measured:
# [1] = target: Aryl hydrocarbon receptor (Homo sapiens) (UniProt P35869); test: qHTS assay to identify small molecule that activate the aryl hydrocarbon receptor (AhR) signaling pathway (AID 743085); note: nearly all actives have a fitted effect of over 15% in size; note: potency is the fitted concentration of half-maximal effect;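 for activation: HG2L7.5c1 human HepG2 liver cells with stably integrated DRE-driven firefly reporter; series mostly up to about 70 µM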
# Chain of Aryl hydrocarbon receptor (Homo sapiens) (P35869 whole entry, looked up): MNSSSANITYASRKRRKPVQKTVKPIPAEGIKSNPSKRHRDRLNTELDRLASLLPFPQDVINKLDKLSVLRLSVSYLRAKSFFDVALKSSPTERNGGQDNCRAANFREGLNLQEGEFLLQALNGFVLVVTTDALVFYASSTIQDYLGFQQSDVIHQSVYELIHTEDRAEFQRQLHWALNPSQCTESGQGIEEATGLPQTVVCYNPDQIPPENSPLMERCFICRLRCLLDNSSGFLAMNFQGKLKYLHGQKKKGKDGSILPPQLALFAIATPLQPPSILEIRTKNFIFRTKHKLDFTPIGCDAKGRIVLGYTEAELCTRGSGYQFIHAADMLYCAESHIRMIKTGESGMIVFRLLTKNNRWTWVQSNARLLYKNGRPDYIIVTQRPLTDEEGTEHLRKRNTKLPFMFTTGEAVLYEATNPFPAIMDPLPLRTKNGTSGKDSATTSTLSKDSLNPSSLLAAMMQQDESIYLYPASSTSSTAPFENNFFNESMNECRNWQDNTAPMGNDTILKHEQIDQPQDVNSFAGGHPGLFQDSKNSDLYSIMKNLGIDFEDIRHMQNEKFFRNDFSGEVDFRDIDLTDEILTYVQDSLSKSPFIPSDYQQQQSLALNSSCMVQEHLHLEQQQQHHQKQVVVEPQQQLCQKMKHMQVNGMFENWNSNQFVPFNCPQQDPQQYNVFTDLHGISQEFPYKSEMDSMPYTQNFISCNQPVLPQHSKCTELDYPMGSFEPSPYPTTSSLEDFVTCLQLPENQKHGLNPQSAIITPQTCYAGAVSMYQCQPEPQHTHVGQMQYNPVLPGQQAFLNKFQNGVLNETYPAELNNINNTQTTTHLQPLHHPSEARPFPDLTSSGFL
# Method in brief: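 AhR agonist activity is inferred from enhanced light output of a DRE-controlled firefly luciferase reporter in HepG2 cells, measured with ONE-Glo following 24 h treatment at 37C.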
# [2] = qHTS assay to identify small molecule that activate the aryl hydrocarbon receptor (AhR) signaling pathway - cell viability counter screen (AID 743086);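 note: HepG2 liver cells carrying the AhR DRE luciferase reporter; series mostly up to about 70 µM; nearly all actives have a fitted effect of over 45% in size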
# Method in brief: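 Cytotoxicity counter screen: CellTiter-Fluor signal (30 min, 37 C) in 4000 HepG2 cells/well carrying the DRE-luciferase reporter, following 24 h compound exposure at 37 C.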
# [3] = target: Peroxisome proliferator-activated receptor gamma (Homo sapiens) (UniProt P37231); test: qHTS assay to identify small molecule agonists of the peroxisome proliferator-activated receptor gamma (PPARg) signaling pathway (AID 743094; active = well fitted activation curve with a large enough effect in the signal ratio in the repeat runs, not every such curve was filed as active; the % refers to the signal ratio)
# Chain of Peroxisome proliferator-activated receptor gamma (Homo sapiens) (P37231 whole entry, looked up): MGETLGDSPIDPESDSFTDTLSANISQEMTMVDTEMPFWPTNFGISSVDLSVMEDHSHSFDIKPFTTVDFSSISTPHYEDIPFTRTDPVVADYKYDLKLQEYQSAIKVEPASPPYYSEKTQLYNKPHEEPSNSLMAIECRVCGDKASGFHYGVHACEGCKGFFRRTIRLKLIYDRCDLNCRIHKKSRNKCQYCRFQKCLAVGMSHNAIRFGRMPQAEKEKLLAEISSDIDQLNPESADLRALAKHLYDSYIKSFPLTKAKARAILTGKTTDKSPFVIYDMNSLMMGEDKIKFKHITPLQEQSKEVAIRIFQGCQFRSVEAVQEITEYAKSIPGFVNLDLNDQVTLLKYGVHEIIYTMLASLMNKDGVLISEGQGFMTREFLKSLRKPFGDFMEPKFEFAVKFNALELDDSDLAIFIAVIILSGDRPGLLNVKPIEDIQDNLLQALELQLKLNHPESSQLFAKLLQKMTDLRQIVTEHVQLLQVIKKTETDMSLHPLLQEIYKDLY
# Method in brief: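 Agonist activity was taken from a beta-lactamase reporter (FRET substrate, 1 h at room temperature) in HEK293H cells carrying a PPARg UAS-bla construct. Compounds in DMSO were incubated 17 h at 37C after a 5 h cell pre-incubation.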
# [4] = qHTS assay to identify small molecule antagonists of the peroxisome proliferator-activated receptor gamma (PPARg) signaling pathway - cell viability counter screen (AID 743194); note: nearly all actives have a fitted effect of over 55% in size
# Method in brief: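 Viability was measured as CellTiter-Glo luminescence in GeneBLAzer PPARg UAS-bla HEK293H cells. These cells had been exposed 17 h at 37 C to compounds together with rosiglitazone at 50 nM final, with the beta-lactamase readout taken in the same wells.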
# [5] = qHTS assay for small molecule agonists of the antioxidant response element (ARE) signaling pathway (AID 743202; active = well fitted activation curve with a large enough effect in the signal ratio in the repeat runs, not every such curve was filed as active; the % refers to the signal ratio)
# Method in brief: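 After 16 hours of compound treatment at 37 C, HepG2 cells with a stably integrated ARE-driven beta-lactamase reporter were loaded 2 hours at room temperature with LiveBLAzer B/G FRET substrate and fluorescence intensity measured.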
# [6] = qHTS assay for small molecule agonists of the antioxidant response element (ARE) signaling pathway - cell viability counter screen (AID 743203; calls by dose curve; note: nearly all actives have a fitted effect of over 55% in size)
# Method in brief: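 Viability counter screen: CellTiter-Glo luminescence, read after 30 min at room temperature, in ARE-bla HepG2 wells. Compound exposure lasted 16 h at 37C/5% CO2, following a 5 h pre-incubation of the cells after plating.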
# [7] = qHTS assay for small molecule activators of the heat shock response signaling pathway - cell viability counter screen (AID 743209); note: nearly all actives have a fitted effect of over 50% in size
# Method in brief: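 Cytotoxicity counter screen run in the same wells as the heat-shock bla reporter assay: HeLa HSE-bla cells, 5 h compound exposure at 37 C, viability read by CellTiter-Glo luminescence.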
# [8] = qHTS assay for small molecule activators of the heat shock response signaling pathway (AID 743210; active = well fitted activation curve with a large enough effect in the signal ratio in the repeat runs, with a control signal flat, not every such curve was filed as active; the % refers to the signal ratio; note: series mostly up to about 63 µM)
# Method in brief: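 Compound exposure lasted 5 h at 37 C in HeLa cells carrying a heat-shock-element-driven beta-lactamase reporter. Read-out: fluorescence intensity after 2.5 h room-temperature loading with LiveBLAzer B/G FRET substrate.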
# [9] = qHTS assay to identify small molecule agonists of the peroxisome proliferator-activated receptor delta (PPARd) signaling pathway - cell viability counter screen (AID 743211); note: nearly all actives have a fitted effect of over 55% in size
# Method in brief: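 qHTS cell viability: PPARd-bla HEK293H; 17 h cpd, 37C; CellTiter-Glo, luminescence at 30 min RT.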
# [10] = target: Peroxisome proliferator-activated receptor delta (Homo sapiens) (UniProt Q03181); test: qHTS assay to identify small molecule agonists of the peroxisome proliferator-activated receptor delta (PPARd) signaling pathway (AID 743212; calls by dose curve;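 note: HEK293H cells with PPARd UAS beta-lactamase reporter GeneBLAzer system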)
# Chain of Peroxisome proliferator-activated receptor delta (Homo sapiens) (Q03181 whole entry, looked up): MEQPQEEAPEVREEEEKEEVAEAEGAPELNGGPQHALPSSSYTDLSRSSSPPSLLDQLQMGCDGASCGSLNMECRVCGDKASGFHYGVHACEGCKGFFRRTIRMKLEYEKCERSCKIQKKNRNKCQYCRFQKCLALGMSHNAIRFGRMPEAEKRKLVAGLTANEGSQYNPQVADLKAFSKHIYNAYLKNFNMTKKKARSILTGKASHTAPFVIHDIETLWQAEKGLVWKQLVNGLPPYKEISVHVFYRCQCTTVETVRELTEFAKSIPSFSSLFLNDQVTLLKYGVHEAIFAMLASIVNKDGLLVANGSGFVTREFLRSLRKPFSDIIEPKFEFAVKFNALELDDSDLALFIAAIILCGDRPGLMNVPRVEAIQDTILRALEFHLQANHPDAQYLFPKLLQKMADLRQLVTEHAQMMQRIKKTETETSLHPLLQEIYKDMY
# Method in brief: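 Beta-lactamase reporter readout: a ratiometric FRET signal from the LiveBLAzer substrate after 2 h at room temperature. Compound exposure at 37 °C in PPARδ-bla HEK293H cells driven by an upstream activator sequence.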
# [11] = qHTS assay to identify small molecule antagonists of the peroxisome proliferator-activated receptor delta (PPARd) signaling pathway - cell viability counter screen (AID 743213); note: nearly all actives have a fitted effect of over 50% in size
# Method in brief: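 Viability counter-screen, qHTS format: PPARd-bla HEK293H, L165041 300 nM final, 17 h compound exposure at 37 C, CellTiter-Glo luminescence after 30 min RT.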
# [12] = target: Peroxisome proliferator-activated receptor delta (Homo sapiens) (UniProt Q03181); test: qHTS assay to identify small molecule antagonists of the peroxisome proliferator-activated receptor delta (PPARd) signaling pathway (AID 743215; active = well fitted inhibition curve with a large enough effect in the signal ratio in the repeat runs, not every such curve was filed as active; the % refers to the signal ratio;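 note: cells stimulated with agonist L165041 at 300 nM final during compound exposure; series mostly up to about 62 µM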)
# Method in brief: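 Agonist L165041 (300 nM final) added with compound to PPARd-bla HEK293H UAS-bla reporter cells; 17 h incubation at 37 C. Read-out: LiveBLAzer FRET substrate, 2 h at room temperature, fluorescence intensity.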
# [13] = target: Bile acid receptor (Homo sapiens) (UniProt Q96RI1); test: qHTS assay to identify small molecule antagonists of the farnesoid-X-receptor (FXR) signaling pathway (AID 743217; active = well fitted inhibition curve with a large enough effect in the signal ratio in the repeat runs, not every such curve was filed as active; the % refers to the signal ratio)
# Chain of Bile acid receptor (Homo sapiens) (Q96RI1 whole entry, looked up): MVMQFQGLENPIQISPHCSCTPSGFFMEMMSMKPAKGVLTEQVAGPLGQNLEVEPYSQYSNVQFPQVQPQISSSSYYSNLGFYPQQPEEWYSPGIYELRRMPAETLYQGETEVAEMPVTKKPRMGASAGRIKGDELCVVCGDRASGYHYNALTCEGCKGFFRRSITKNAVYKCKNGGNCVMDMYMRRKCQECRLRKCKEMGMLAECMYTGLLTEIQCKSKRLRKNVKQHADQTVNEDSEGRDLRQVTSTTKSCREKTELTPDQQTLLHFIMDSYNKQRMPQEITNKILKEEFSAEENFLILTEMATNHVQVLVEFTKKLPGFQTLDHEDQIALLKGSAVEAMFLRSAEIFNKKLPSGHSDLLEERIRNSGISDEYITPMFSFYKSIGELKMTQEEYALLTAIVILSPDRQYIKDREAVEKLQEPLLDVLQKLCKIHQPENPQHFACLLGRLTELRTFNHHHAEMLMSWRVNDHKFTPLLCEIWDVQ
# Method in brief: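 Antagonist mode: chenodeoxycholic acid at 50 uM final stimulates a UAS-driven beta-lactamase reporter in HEK 293T FXR-bla cells during 16 h, 37C compound exposure. Read-out is FRET substrate fluorescence after 2 h at room temperature.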
# [14] = qHTS assay to identify small molecule agonists of the farnesoid-X-receptor (FXR) signaling pathway - cell viability counter screen (AID 743218); note: nearly all actives have a fitted effect of over 45% in size
# Method in brief: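 Viability counter screen in the same wells: CellTiter-Glo luminescence, 30 min room-temperature incubation, measured after the beta-lactamase read. Cells were GeneBLAzer FXR-UAS-bla HEK 293T, compound-treated 16 h at 37C.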
# [15] = target: Bile acid receptor (Homo sapiens) (UniProt Q96RI1); test: qHTS assay to identify small molecule agonists of the farnesoid-X-receptor (FXR) signaling pathway (AID 743220; active = well fitted activation curve with a large enough effect in the signal ratio in the repeat runs, not every such curve was filed as active; the % refers to the signal ratio)
# Method in brief: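 FXR-UAS-bla HEK 293T cells carrying a UAS-driven beta-lactamase reporter were plated for 5 h at 37C/5% CO2, then exposed to DMSO-dissolved Tox21 10K compounds for 16 h at 37C. A LiveBLAzer B/G FRET substrate was loaded for 2 h at room temperature before fluorescence reading.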
# [16] = qHTS assay to identify small molecule antagonists of the farnesoid-X-receptor (FXR) signaling pathway - cell viability counter screen (AID 743221; active = well fitted cell-killing curve with a large enough effect in the repeat runs, not every such curve was filed as active; note: nearly all actives have a fitted effect of over 50% in size)
# Method in brief: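 After a 5 h settling period, FXR-bla HEK 293T cells receive compound and chenodeoxycholic acid (50 uM final) and incubate 16 h at 37 C; CellTiter-Glo luminescence, read after 30 min at room temperature, reports cell viability.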
# [17] = target: Vitamin D3 receptor (Homo sapiens) (UniProt P11473); test: qHTS assay to identify small molecule agonists of the vitamin D receptor (VDR) signaling pathway (AID 743222; calls by dose curve)
# Chain of Vitamin D3 receptor (Homo sapiens) (P11473 whole entry, looked up): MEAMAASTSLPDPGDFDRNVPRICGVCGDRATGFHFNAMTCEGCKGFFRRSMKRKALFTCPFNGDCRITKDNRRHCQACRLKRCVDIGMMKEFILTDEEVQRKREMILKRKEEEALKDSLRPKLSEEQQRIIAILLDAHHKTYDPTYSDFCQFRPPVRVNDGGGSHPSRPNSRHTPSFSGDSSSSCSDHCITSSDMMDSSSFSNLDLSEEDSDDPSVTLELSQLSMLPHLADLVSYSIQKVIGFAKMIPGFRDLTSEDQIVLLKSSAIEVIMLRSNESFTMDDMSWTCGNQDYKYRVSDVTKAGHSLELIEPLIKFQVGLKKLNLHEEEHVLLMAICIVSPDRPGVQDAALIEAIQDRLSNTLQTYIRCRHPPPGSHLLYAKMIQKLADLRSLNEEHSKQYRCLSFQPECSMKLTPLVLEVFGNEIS
# Method in brief: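 Agonist mode, beta-lactamase reporter: fluorescence from LiveBLAzer B/G FRET substrate (2 h, room temperature) read after 16 h compound treatment at 37 C of VDR-bla cells, which were pre-incubated 4 h after seeding.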
# [18] = target: Vitamin D3 receptor (Homo sapiens) (UniProt P11473); test: qHTS assay to identify small molecule antagonists of the vitamin D receptor (VDR) signaling pathway (AID 743223; active = well fitted inhibition curve with a large enough effect in the signal ratio in the repeat runs, not every such curve was filed as active; the % refers to the signal ratio)
# Method in brief: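 Reporter line VDR-bla; stimulus 1alpha,25-(OH)2 vitamin D3, 3 nM final; compound co-addition, 16 h 37C/5% CO2; LiveBLAzer B/G substrate 2 h RT; fluorescence intensity.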
# [19] = qHTS assay to identify small molecule agonists of the vitamin D receptor (VDR) signaling pathway - cell viability counter screen (AID 743224); note: series mostly up to about 63 µM; nearly all actives have a fitted effect of over 50% in size
# Method in brief: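 Counter screen run in the same wells as the VDR-bla reporter assay: CellTiter-Glo luminescence, 30 min at room temperature, after 16 h compound treatment at 37C of cells pre-plated for 4 h.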
# [20] = target: Peroxisome proliferator-activated receptor gamma (Homo sapiens) (UniProt P37231); test: qHTS assay to identify small molecule antagonists of the peroxisome proliferator-activated receptor gamma (PPARg) signaling pathway (AID 743191; calls by dose curve; note: series mostly up to about 63 µM; nearly all actives have a fitted effect of over 30% in size)
# Method in brief: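 Beta-lactamase reporter under UAS control in HEK293H PPARg-bla cells; compound treatment 17 h at 37C. Read-out: fluorescence intensity after 1 h room-temperature incubation with LiveBLAzer B/G FRET substrate.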
SMILES,Potency [1],Potency [2],outcome [3],Potency [4],Potency [5],outcome [6],outcome [7],outcome [8],Potency [9],outcome [10],Potency [11],outcome [12],outcome [13],outcome [14],outcome [15],Potency [16],outcome [17],outcome [18],outcome [19],outcome [20]
O=[N+]([O-])c1ccc(CCO)cc1,inactive,inactive,inactive,inactive,inactive,inactive,inactive,inactive,inactive,inactive,inactive,inactive,inactive,inactive,inactive,inactive,inactive,inactive,inactive,
CCN(CC)C(=O)c1ccc(O)c(OC)c1,inactive,inactive,inactive,,inactive,inactive,inactive,inactive,,inactive,inactive,inactive,,inactive,,inactive,inactive,,inactive,inactive
C=C(C)C(=O)OCCCCCCCCCCCCCCCCCC,inactive,inactive,inactive,inactive,,inactive,,inactive,inactive,inactive,inactive,inactive,,inactive,,inactive,inactive,inactive,inactive,inactive
Cn1ccc2cc3c(cc21)CCN3C(=O)Nc1cccnc1,335 nM (active),inactive,inactive,inactive,inactive,inactive,inactive,inactive,inactive,inactive,inactive,inactive,inactive,inactive,inactive,,,inactive,inactive,
O=Cc1ccccc1[N+](=O)[O-],inactive,inactive,inactive,inactive,inactive,inactive,inactive,inactive,inactive,inactive,inactive,inactive,,inactive,,inactive,inactive,inactive,inactive,
CCCCOCC(C)OCC(C)O (centres undefined),inactive,inactive,inactive,inactive,inactive,inactive,inactive,inactive,,inactive,,,inactive,inactive,inactive,inactive,inactive,inactive,inactive,
Cc1nc(-c2ccc(OCC(C)C)c(C#N)c2)sc1C(=O)O,29.8 nM (active),inactive,inactive,inactive,,inactive,inactive,inactive,inactive,,inactive,,,inactive,,inactive,,,inactive,
CCCC(C)CO (centres undefined),inactive,inactive,inactive,inactive,inactive,inactive,,inactive,inactive,inactive,inactive,inactive,inactive,inactive,inactive,inactive,,,inactive,
CCCCCCOC(=O)CC(CC(=O)OCCCCCC)(OC(=O)CCC)C(=O)OCCCCCC,inactive,inactive,inactive,inactive,,inactive,inactive,inactive,inactive,inactive,inactive,,,inactive,,inactive,inactive,,,
Nc1cc(C(Cl)=C(Cl)Cl)c(S(N)(=O)=O)cc1S(N)(=O)=O,inactive,inactive,inactive,inactive,,inactive,inactive,inactive,inactive,,inactive,,,inactive,,inactive,,,,
CC(CCO)CCCC(C)(C)O (centres undefined),inactive,inactive,inactive,inactive,,inactive,inactive,inactive,inactive,,inactive,,,inactive,inactive,,inactive,inactive,,
O=C(O)c1ccc[n+]([O-])c1,inactive,inactive,inactive,inactive,,inactive,,inactive,,inactive,inactive,inactive,,inactive,,inactive,inactive,inactive,inactive,
